The supplement of paper PMC8728848
This is one part of a sample in which the strongest signals are shown more often than they occur.

Legend:
Assay in all cases: glycan array binding signal (z-score within array); higher = stronger binding
Settings in all cases: glycan notation: IUPAC condensed, linker removed
[1] = biological target: Fuc(a1-2)Gal(b1-3)GalNAc(b1-3)Gal(a1-4)Gal(b1-4)Glc
Outline: (§1)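 Glycan array data were curated from 3228 arrays in the Consortium for Functional Glycomics database and kept only where the protein sequence was available. Glycan names were converted to IUPAC-condensed notation, and columns mapping to the same glycan were averaged. The binding signal is a within-array Z-score, averaged across arrays of the same protein sequence at different concentrations or buffers and across linkers. Negative Z-scores can be read as non-binding.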

[2] = biological target: Fuc(a1-2)Gal(b1-3)GlcNAc(b1-2)Man(a1-3)[Fuc(a1-2)Gal(b1-3)GlcNAc(b1-2)Man(a1-6)]Man(b1-4)GlcNAc(b1-4)[Fuc(a1-6)]GlcNAc
Outline: as §1

[3] = biological target: Fuc(a1-2)Gal(b1-4)GlcNAc(b1-2)[Fuc(a1-2)Gal(b1-4)GlcNAc(b1-4)]Man(a1-3)[Fuc(a1-2)Gal(b1-4)GlcNAc(b1-2)Man(a1-6)]Man(b1-4)GlcNAc(b1-4)GlcNAc
Outline: as §1

[4] = biological target: Fuc(a1-2)Gal(b1-4)[Fuc(a1-3)]GlcNAc(b1-2)Man(a1-3)[Fuc(a1-2)Gal(b1-4)[Fuc(a1-3)]GlcNAc(b1-2)Man(a1-6)]Man(b1-4)GlcNAc(b1-4)[Fuc(a1-6)]GlcNAc
Outline: as §1

[5] = biological target: Fuc(a1-2)Gal(b1-4)[Fuc(a1-3)]GlcNAc(b1-3)Gal(b1-4)[Fuc(a1-3)]GlcNAc(b1-3)Gal(b1-4)[Fuc(a1-3)]GlcNAc
Outline: as §1

[6] = biological target: Fuc(a1-2)Gal(b1-4)[Fuc(a1-3)]GlcNAc(b1-3)[Neu5Ac(a2-6)Gal(b1-4)GlcNAc(b1-6)]Gal(b1-4)Glc
Outline: as §1

[7] = biological target: Fuc(a1-2)[Gal(a1-3)]Gal(b1-4)GlcNAc(b1-2)Man(a1-3)[Fuc(a1-2)[Gal(a1-3)]Gal(b1-4)GlcNAc(b1-2)Man(a1-6)]Man(b1-4)GlcNAc(b1-4)GlcNAc
Outline: as §1

[8] = biological target: Fuc(a1-2)[GalNAc(a1-3)]Gal(b1-3)GalNAc(b1-3)Gal(a1-4)Gal(b1-4)Glc
Outline: as §1

[9] = biological target: Fuc(a1-2)[GalNAc(a1-4)]Gal(b1-4)GlcNAc
Outline: as §1

[10] = biological target: Fuc(a1-3)[Gal(b1-4)]GlcNAc(b1-6)GalNAc
Outline: as §1

Gal(a1-4)GlcNAc = biological target: Gal(a1-4)GlcNAc
Outline: as §1

[11] = biological target: Gal(b1-3)GlcNAc(a1-6)Gal(b1-4)GlcNAc
Outline: as §1

[12] = biological target: Gal(b1-3)GlcNAc(b1-2)Man(a1-3)[Gal(b1-3)GlcNAc(b1-2)Man(a1-6)]Man(b1-4)GlcNAc(b1-4)GlcNAc
Outline: as §1

[13] = biological target: Gal(b1-3)GlcNAc(b1-3)Gal(b1-4)GlcNAc(b1-6)[Gal(b1-3)GlcNAc(b1-3)]Gal(b1-4)Glc
Outline: as §1

[14] = biological target: Gal(b1-3)GlcNAc(b1-3)Gal(b1-4)[Fuc(a1-3)]GlcNAc(b1-6)[Gal(b1-3)GlcNAc(b1-3)]Gal(b1-4)Glc
Outline: as §1

[15] = biological target: Gal(b1-4)GlcNAc(b1-2)Man(a1-3)[Gal(b1-4)GlcNAc(b1-2)Man(a1-6)][GlcNAc(b1-4)]Man(b1-4)GlcNAc(b1-4)[Fuc(a1-6)]GlcNAc
Outline: as §1

[16] = biological target: Gal(b1-4)GlcNAc(b1-2)Man(a1-3)[Man(a1-6)]Man(b1-4)GlcNAc(b1-4)GlcNAc
Outline: as §1

[17] = biological target: Gal(b1-4)GlcNAc(b1-2)Man(a1-6)[GlcNAc(b1-2)Man(a1-3)]Man(b1-4)GlcNAc(b1-4)GlcNAc
Outline: as §1

[18] = biological target: Gal(b1-4)GlcNAc(b1-2)[Gal(b1-4)GlcNAc(b1-4)]Man(a1-3)[Gal(b1-4)GlcNAc(b1-2)[Gal(b1-4)GlcNAc(b1-6)]Man(a1-6)]Man(b1-4)GlcNAc(b1-4)GlcNAc
Outline: as §1

[19] = biological target: Gal(b1-4)GlcNAc(b1-3)Gal(b1-4)GlcNAc(b1-2)[Gal(b1-4)GlcNAc(b1-3)Gal(b1-4)GlcNAc(b1-6)]Man(a1-6)[Gal(b1-4)GlcNAc(b1-3)Gal(b1-4)GlcNAc(b1-2)Man(a1-3)]Man(b1-4)GlcNAc(b1-4)[Fuc(a1-6)]GlcNAc
Outline: as §1

[20] = biological target: Gal(b1-4)GlcNAc(b1-3)Gal(b1-4)GlcNAc(b1-3)Gal(b1-4)GlcNAc(b1-2)[Gal(b1-4)GlcNAc(b1-3)Gal(b1-4)GlcNAc(b1-3)Gal(b1-4)GlcNAc(b1-6)]Man(a1-6)[Gal(b1-4)GlcNAc(b1-3)Gal(b1-4)GlcNAc(b1-3)Gal(b1-4)GlcNAc(b1-2)Man(a1-3)]Man(b1-4)GlcNAc(b1-4)[Fuc(a1-6)]GlcNAc
Outline: as §1

[21] = biological target: Gal(b1-4)GlcNAc(b1-3)Gal(b1-4)GlcNAc(b1-3)Gal(b1-4)GlcNAc(b1-3)Gal(b1-4)GlcNAc(b1-3)Gal(b1-4)GlcNAc(b1-2)Man(a1-3)[Gal(b1-4)GlcNAc(b1-3)Gal(b1-4)GlcNAc(b1-3)Gal(b1-4)GlcNAc(b1-3)Gal(b1-4)GlcNAc(b1-3)Gal(b1-4)GlcNAc(b1-2)Man(a1-6)]Man(b1-4)GlcNAc(b1-4)[Fuc(a1-6)]GlcNAc
Outline: as §1

[22] = biological target: Gal(b1-4)GlcNAc(b1-3)Gal(b1-4)GlcNAc(b1-3)Gal(b1-4)GlcNAc(b1-3)Gal(b1-4)GlcNAc(b1-3)Gal(b1-4)GlcNAc(b1-2)[Gal(b1-4)GlcNAc(b1-3)Gal(b1-4)GlcNAc(b1-3)Gal(b1-4)GlcNAc(b1-3)Gal(b1-4)GlcNAc(b1-3)Gal(b1-4)GlcNAc(b1-6)]Man(a1-6)[Gal(b1-4)GlcNAc(b1-3)Gal(b1-4)GlcNAc(b1-3)Gal(b1-4)GlcNAc(b1-3)Gal(b1-4)GlcNAc(b1-3)Gal(b1-4)GlcNAc(b1-2)Man(a1-3)]Man(b1-4)GlcNAc(b1-4)[Fuc(a1-6)]GlcNAc
Outline: as §1

[23] = biological target: Gal(b1-4)GlcNAc(b1-3)Gal(b1-4)GlcNAc(b1-3)GalNAc
Outline: as §1

[24] = biological target: Gal(b1-4)GlcNAc(b1-3)Gal(b1-4)GlcNAc(b1-6)[Gal(b1-3)]GalNAc
Outline: as §1

[25] = biological target: Gal(b1-4)GlcNAc(b1-3)Gal(b1-4)[Fuc(a1-3)]GlcNAc(b1-3)Gal(b1-4)[Fuc(a1-3)]GlcNAc
Outline: as §1

[26] = biological target: Gal(b1-4)GlcNAc(b1-3)GalNAc
Outline: as §1

[27] = biological target: Gal(b1-4)GlcNAc(b1-3)[Fuc(a1-3)GlcNAc(b1-6)]Gal(b1-4)Glc
Outline: as §1

Gal3S(b1-4)Glc = biological target: Gal3S(b1-4)Glc
Outline: as §1

Gal4S6S(b1-4)GlcNAc = biological target: Gal4S6S(b1-4)GlcNAc
Outline: as §1

B1: Awp3 (Candida glabrata), B4UN32 (protein)
chain: MISFVTLLAILGLLSISWADQTVRSVAGDQRVTDPVIVGDNSILDYYGGSNYDFSNNFEIGRGTLYIGKESYFSSFQSAPTDVPNSFHLLIKNTNNLQNNGQFIIENIKRHANQCSNSSIQVFPINFQNDGEFEIISGGVEGRCCLPTSVIAPQNFLNNGKFYYKVLTDTGSIYSGSCMQNVDIGASTTTTVNNNLWEFTGSINAQINGAVSGAAQINLDGSNMFVNANTFSGQVVNLINGGSFLQTSDPLSNIVVINGLGTSDTGVTSIAVKGKGKSFTYNPSSGIVKLTTVEGKTYAYQIGCGYNTKKFITNNDSGASYESADNFFVLTYSEPYSPQTCQLENSSIFSSNFISTSTSSSSSSSSASSLPSSMSSSLPSSLSSSLSSSLSSSMSSSMSSLFIIPPPYTTTRSSGSSIIDTEIVSFYSTTDSPGHTITGTTTTTLYGPHTHSSVSTPSSSSESSTTSNSSIESSSLPHTSVSSTPESSITPSSNTISSSPTSDFSSVQSSSIMESSSVVASSSVINSSSIVDSSSSSASSLPSSMSSSLSSSMSSSLPSSMSSSLSSSLSSSLSSSMSSSMSSLFIIPPPYTTTRSSGSSIIDTEIVSFYSTTDSPGHTITGTTTTTLYGPHTHSSVSTPSSSSESSTTSNSSIESSSLPHTSVSSTPESSITPSSNTISSSPTSDFSSVQSSSIMESSSVVASSSVINSSSIVDSSSSSASSLPSSMPSSLPSSMSSSLSSSMSSSLSSSLSSSLSSSMSSSMSSLFIIPPPYTTTRSSGSSIIDTEIVSFYSTTDSPGHTITGTTTTTLYGPHTHSSVSTPSSSSESSTTSNSSIESSSLPHTSVSSTPESSITPSSNTISSSPTSDFSSVQSSSIMESSSVVASSSATQSSSVINSSSIVDSSSSSASSLPSSMPSSLPSSLSSSLSSSLSSSMSSSMSSLFIIPPPYTTTRSSGSSIIDTEIVSFYSTTDSPGHTITGTTTTTLYESSIYSSSSSTIQESELSNTSRTTMTSNSSVSISSTSSRSSFSNTKSSTIVISQSASLPDSKTDIILSTSSNIGYSSRSLLSDLGTSISDSDIHHSVLHSTESYSSNESGTNPFTSIASLSNFIPESSSHTSTALGSENSVISSDILTTMSHPVATNSGDKPTTPKRSEQVSTTMTSSGPTPDTSSFDTDGMSAYSRPEFTTNSLEVNKSSTSQLGNNKQTFSNLQLESTRPHSENEVDNNTRLLQSIQQSSTYGTNNVNPLSPTGSISIPLTEDGQGDNNNWNSPATNDLCTQISFNLTATTITVTDRITITDSIHDISSEVITSYIYQTIVDQKTVTQTVDGKSLANKMSSIPKPSSRSLIQPQPPVAIELQEGAASTSRVSLVSLFISIILVLL
B1 was tested, and the “glycan array binding signal (z-score)” value [1] was 2.34, the “glycan array binding signal (z-score)” value [2] was 1.49 and the “glycan array binding signal (z-score)” value [3] was 3.23. For the same binder, the “glycan array binding signal (z-score)” value [4] was -0.693, the “glycan array binding signal (z-score)” value [5] was 1.19 and the “glycan array binding signal (z-score)” value [6] was -1.1. The “glycan array binding signal (z-score)” value [7] was 2.45, the “glycan array binding signal (z-score)” value [8] was 2.28 and the “glycan array binding signal (z-score)” value [9] was -0.218. For the same binder, the “glycan array binding signal (z-score)” value [10] was 0.39, the “glycan array binding signal (z-score)” value (Gal(a1-4)GlcNAc) was 2.25 and the “glycan array binding signal (z-score)” value [11] was 0.259. For the same binder, the “glycan array binding signal (z-score)” value [12] was 2.55, the “glycan array binding signal (z-score)” value [13] was 1.3 and the “glycan array binding signal (z-score)” value [14] was 2.48. The “glycan array binding signal (z-score)” value [15] was 1.4, the “glycan array binding signal (z-score)” value [16] was -0.338 and the “glycan array binding signal (z-score)” value [17] was 0.07. For the same binder, the “glycan array binding signal (z-score)” value [18] was -0.258, the “glycan array binding signal (z-score)” value [19] was -1.19 and the “glycan array binding signal (z-score)” value [20] was 1.96. The “glycan array binding signal (z-score)” value [21] was 0.113, the “glycan array binding signal (z-score)” value [22] was -0.313 and the “glycan array binding signal (z-score)” value [23] was 1.03. The “glycan array binding signal (z-score)” value [24] was -0.292, the “glycan array binding signal (z-score)” value [25] was 0.452 and the “glycan array binding signal (z-score)” value [26] was -0.074. For the same binder, the “glycan array binding signal (z-score)” value [27] was -0.665, the “glycan array binding signal (z-score)” value (Gal3S(b1-4)Glc) was -0.288 and the “glycan array binding signal (z-score)” value (Gal4S6S(b1-4)GlcNAc) was 0.372.
